Bioassay records deposited in PubChem by National Center for Advancing Translational Sciences (NCATS).
Shown is part of a subset that was picked to be rich in hits.
MBNL1 CUG block: blocks human MBNL1 binding to CUG repeat RNA | Q9NR56 | TR-FRET MBNL1-His/biotin-(CUG)12 binding, 665/545 ratio | Potency, µM (highest dose often 57.5 µM), for inactives: at the highest dose activity change, negative = inhibition, actives largely listed as inhibitors | actives 0.036% (n = 280,000) | AID 2675; active = well fitted inhibition curve with a large enough effect in the signal ratio, with a control signal flat, not every such curve was filed as active; inconclusive = small, poorly fitted or top-dose-only effect, or effect the other way, or a change in a side signal; inactive = no such curve, though single readings can be large or run the other way; the % refers to the signal ratio; note: potency is the fitted concentration of half-maximal effect; % is set by controls: 0 for no effect and ±100 for the full control effect
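MBNL1-His + Biotin-(CUG)12, cpd titration 92 nM–58 uM; Tb anti-His Ab 0.055 ng/ul, SA-XL665 5 nM (final); 60 min RT; ratiometric 665/545 nm, Ex 340 nm; normalized to buffer and full-complex controls.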
CXXC DNA block: MLL CXXC-DNA interaction inhibition; Potency, µM (series often up to 115 µM), inactives show at the top dose activity change, negative = inhibition, most hits filed as inhibitors; Q03164; MLL-CXXC / FITC-HOXA9 DNA fluorescence polarization; actives 0.037% (n = 290,000); active = well fitted inhibition curve with a large enough effect in the polarisation, with a control signal flat, not every such curve was filed as active; inconclusive = small, poorly fitted or top-dose-only effect, or effect the other way, or a change in a side signal; inactive = no such curve, though single readings can be large or run the other way; the % refers to the polarisation; note: potency is the fitted concentration of half-maximal effect
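Purified MLL-CXXC (added from a 7 uM solution) was preincubated 5 min at ambient with pinned compounds in 50 mM Tris-HCl pH 7.5, 50 mM NaCl, 1 mM DTT, 0.05% BSA. Fluorescein-labeled HOX-A9 DNA (50 nM solution) followed, 30 min, then polarization read.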
Menin-MLL FL inh: inhibitors of human menin-MLL interaction, wild-type MLL peptide; Fluorescence polarization, fluorescein-MLL peptide displacement from menin; FP activity change, % at 61.4 µM; 290,000 tested, under 10 active; AID 1766; active = well fitted curve in the direction sought with a large enough effect in the polarisation, not every such curve was filed as active; inconclusive = small, poorly fitted or top-dose-only effect, or effect the other way, or a change in a side signal; inactive = no such curve, though single readings can be large or run the other way; the % refers to the polarisation; note: % of control where 0% means no effect
Menin MLL FP TR: menin-MLL binding inhibition, Texas Red mutant peptide; Menin + Texas Red MLL mutant peptide, fluorescence polarization; Potency, µM (series often up to 61.6 µM), without a hit: top-dose FP activity change, negative = inhibition, hits mostly inhibitors; AID 1768; actives 0.23% (n = 270,000); active = well fitted inhibition curve with a large enough effect in the polarisation, with a control signal flat, not every such curve was filed as active; inconclusive = small, poorly fitted or top-dose-only effect, or effect the other way, or a change in a side signal; inactive = no such curve, though single readings can be large or run the other way; the % refers to the polarisation; note: potency is the fitted concentration of half-maximal effect; % of control where 0% means no effect
MLL CXXC Fl: disrupts human MLL CXXC domain binding to DNA; AID 624160; shares compounds with CXXC DNA block; Potency, µM (series often up to 345 µM), for the others: at the top dose activity change, negative = inhibition, hits mostly inhibitors; MLL CXXC-DNA binding, fluorescein FP; actives 70% (n = 200); note: potency is the fitted concentration of half-maximal effect; nearly all actives have a fitted effect of over 80% in size
MLL CXXC FP-TR: MLL CXXC-DNA interaction inhibition, Texas Red FP. shares compounds with CXXC DNA block. MLL CXXC-DNA binding, Texas Red fluorescence polarization. Potency, µM (doses to about 345 µM), inactives show top-dose activity change, negative = inhibition, actives largely listed as inhibitors. actives 40% (n = 200); note: potency is the fitted concentration of half-maximal effect; % is set by controls: 0 for no effect and ±100 for the full control effect; nearly all actives have a fitted effect of over 75% in size
MLL CXXC HTRF: MLL CXXC-DNA interaction inhibition, HTRF readout; shares compounds with CXXC DNA block; MLL CXXC-DNA binding, HTRF, biochemical; Potency, µM (series often up to 172 µM), for the others: at the top dose activity change, negative = inhibition, usual class: inhibitors; actives 30% (n = 210); AID 624162; note: % is set by controls: 0 for no effect and ±100 for the full control effect; nearly all actives have a fitted effect of over 80% in size
* marks the source's active call; other numbers are inactive results; u = inconclusive; x = no result given. Unless noted, calls come from the whole dose curve; as a rule, active = well fitted inhibition curve with a large enough effect; inconclusive = small, poorly fitted or top-dose-only effect; inactive = no such curve, though single readings can be large or run the other way.

SMILES	MBNL1 CUG block	CXXC DNA block	Menin-MLL FL inh	Menin MLL FP TR	MLL CXXC Fl	MLL CXXC FP-TR	MLL CXXC HTRF
Cc1c(Cl)cccc1N1C(=O)NC(=O)/C(=C\c2cc(C)n(-c3cccc(C(=O)O)c3C)c2C)C1=O	2.4%	u	13.1	31.9%	7.11µM*	71.1µM*	-8.8%
O=c1[nH]c(=O)n(Cc2ccc(F)cc2)c(O)c1C=NCc1cccnc1	4.1%	2.3%	-0.9	2.9%	x	x	x
O=C(O)CCC(=O)NCCC1=c2ccccc2=N/C1=C\c1c(O)n(Cc2ccc(F)cc2)c(=S)[nH]c1=O	8.6%	20µM*	21.8	x	22.5µM*	56.5µM*	15.3µM*
CCCCCCCSc1cc(OC)c(CCN(C)C)cc1OC	-1.8%	u	1.0	7.08µM*	x	x	x
CC(=O)Oc1c2c(c(CC=C(C)C)c3c1C(=O)C1=CC4CC5C(C)(C)OC(C/C=C(\C)C(=O)O)(C4=O)[C@]15O3)OC(C)(CCC=C(C)C)C=C2 (stereo partly specified)	x	x	10.4	4.8%	x	x	x
Cc1cc(/C=C2\C(=O)NC(=O)N(Cc3ccccc3)C2=O)c(C)n1-c1ccc(Cl)c(C(=O)O)c1	-14.7%	u	u	36.4%	x	x	x
Cc1ccc(N2C(=O)NC(=O)/C(=C\c3cc(C)n(-c4cc(C(=O)O)cc(C(=O)O)c4)c3C)C2=O)cc1	15.3%	8.91µM*	3.0	-6.8%	35.6µM*	40µM*	122µM*
Cc1cc(/C=C2\C(=O)NC(=O)N(Cc3ccccc3Cl)C2=O)c(C)n1-c1ccc(C(=O)O)cc1	-5.4%	u	18.1	u	14.2µM*	50.3µM*	u
CCOP(=O)(OCC)C(O)c1cccnc1 (stereo unspecified)	-6.0%	0.7%	4.0	x	x	x	x
[Cl-].[Cl-].[Hg+2]	x	-13.2%	-3.3	-10.3%	x	x	x
Cc1cc(/C=C2\C(=O)NC(=O)N(c3ccc(F)cc3)C2=O)c(C)n1-c1ccc(C(=O)O)cc1	-4.7%	u	u	7.1%	35.6µM*	100µM*	-11.9%
Cc1cc(/C=C2\C(=O)NC(=O)N(c3cccc(F)c3)C2=O)c(C)n1-c1ccc(C(=O)O)c(Cl)c1	6.8%	12.6µM*	u	23.3%	12.0%	89.5µM*	-7.0%
CCc1ccc(N2C(=O)NC(=O)/C(=C\c3cc(C)n(-c4cc(C(=O)O)cc(C(=O)O)c4)c3C)C2=O)cc1	16.2%	-8.3%	22.6	-13.4%	x	x	x
COc1ccc2c(c1OC)C(=O)OC2c1c(O)n(Cc2ccc(F)cc2)c(=O)[nH]c1=O (stereo unspecified)	-0.2%	12.6µM*	8.0	49.7%	25.2µM*	113µM*	96.8µM*
CCCCC/C=C\C/C=C\C/C=C\C/C=C\CCCC(=O)N(Cc1ccc(O)c(Cl)c1)Cc1ccc(O)c(Cl)c1	x	x	-5.0	-2.9%	x	x	x
[Hg+][c]1ccccc1	x	15.0%	-2.1	-7.9%	x	x	x
C[n+]1c2cc(N)ccc2cc2ccc(N)cc21	x	u	u	-8.7%	0.633µM*	142µM*	96.8µM*
CCCCOP(=O)(OCCCC)C(Nc1ccc(C(=O)OCC)cc1)c1ccncc1 (stereo unspecified)	-1.5%	11.7%	-13.8	3.16µM*	x	x	x
CC[C@@H](CO)NC(=O)[C@@H]1C=C2c3cccc4[nH]cc(c34)C[C@H]2N(C)C1	x	x	u	8.8%	-16.2%	8.3%	30.6%
Cc1ccc(N2C(=O)NC(=O)/C(=C\c3cc(C)n(-c4ccc(C(=O)O)cc4)c3C)C2=O)cc1	12.0%	10.7%	18.0	19.1%	x	x	x
O=C(O)c1ccc(-c2ccc3cc(C45CC6CC(CC(C6)C4)C5)c(O)cc3c2)cc1	x	x	-0.4	u	x	x	x
Cc1ccc(N)c(N)c1	x	x	-1.6	-15.4%	x	x	x
